Experimental findings from the supplement of paper PMC11006884 are described below.

Of roughly 6,500 targets only a part is listed; those with a hit were picked by preference. About 2% of all pairs of compound and target were hits. Unmarked numbers belong to inactive results.

UniProt Q8IVM0, sequence (Q8IVM0 whole entry, looked up): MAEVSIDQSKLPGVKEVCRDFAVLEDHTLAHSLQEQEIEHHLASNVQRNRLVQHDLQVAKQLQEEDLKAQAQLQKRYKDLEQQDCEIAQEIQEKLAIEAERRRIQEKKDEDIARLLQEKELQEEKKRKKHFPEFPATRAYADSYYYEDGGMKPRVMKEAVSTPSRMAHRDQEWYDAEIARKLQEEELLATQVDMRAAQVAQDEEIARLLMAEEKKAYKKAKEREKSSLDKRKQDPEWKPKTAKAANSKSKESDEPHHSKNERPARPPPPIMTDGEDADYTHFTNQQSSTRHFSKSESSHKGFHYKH
UniProt Q6ZRI6, sequence (Q6ZRI6 whole entry): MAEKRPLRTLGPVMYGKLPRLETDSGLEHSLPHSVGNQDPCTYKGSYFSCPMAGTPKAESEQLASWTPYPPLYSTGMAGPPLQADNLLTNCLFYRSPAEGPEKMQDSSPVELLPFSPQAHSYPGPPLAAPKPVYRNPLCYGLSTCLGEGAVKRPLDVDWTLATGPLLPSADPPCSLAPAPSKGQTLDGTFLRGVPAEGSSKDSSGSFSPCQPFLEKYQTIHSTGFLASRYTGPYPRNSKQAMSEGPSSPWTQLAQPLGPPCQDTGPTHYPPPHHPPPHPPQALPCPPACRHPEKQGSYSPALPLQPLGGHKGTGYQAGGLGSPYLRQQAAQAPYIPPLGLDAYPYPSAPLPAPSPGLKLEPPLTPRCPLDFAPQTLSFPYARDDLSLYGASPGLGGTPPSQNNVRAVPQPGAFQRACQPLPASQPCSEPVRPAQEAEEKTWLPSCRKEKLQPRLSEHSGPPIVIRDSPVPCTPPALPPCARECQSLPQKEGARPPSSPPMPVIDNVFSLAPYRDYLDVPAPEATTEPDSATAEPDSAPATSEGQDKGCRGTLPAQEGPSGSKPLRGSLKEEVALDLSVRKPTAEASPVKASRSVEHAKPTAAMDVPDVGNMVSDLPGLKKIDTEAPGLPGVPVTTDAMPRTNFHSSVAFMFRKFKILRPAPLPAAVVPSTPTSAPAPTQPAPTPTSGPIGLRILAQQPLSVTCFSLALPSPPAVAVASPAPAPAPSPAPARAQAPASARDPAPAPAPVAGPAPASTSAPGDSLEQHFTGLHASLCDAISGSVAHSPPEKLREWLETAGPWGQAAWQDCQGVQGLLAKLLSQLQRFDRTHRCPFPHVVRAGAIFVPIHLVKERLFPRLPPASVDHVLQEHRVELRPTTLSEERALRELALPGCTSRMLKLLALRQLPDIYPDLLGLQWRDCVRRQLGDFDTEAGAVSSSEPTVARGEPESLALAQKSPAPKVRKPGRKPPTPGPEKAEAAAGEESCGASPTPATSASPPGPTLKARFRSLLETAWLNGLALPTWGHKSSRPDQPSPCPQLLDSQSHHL
UniProt Q93074, sequence (Q93074 whole entry, looked up): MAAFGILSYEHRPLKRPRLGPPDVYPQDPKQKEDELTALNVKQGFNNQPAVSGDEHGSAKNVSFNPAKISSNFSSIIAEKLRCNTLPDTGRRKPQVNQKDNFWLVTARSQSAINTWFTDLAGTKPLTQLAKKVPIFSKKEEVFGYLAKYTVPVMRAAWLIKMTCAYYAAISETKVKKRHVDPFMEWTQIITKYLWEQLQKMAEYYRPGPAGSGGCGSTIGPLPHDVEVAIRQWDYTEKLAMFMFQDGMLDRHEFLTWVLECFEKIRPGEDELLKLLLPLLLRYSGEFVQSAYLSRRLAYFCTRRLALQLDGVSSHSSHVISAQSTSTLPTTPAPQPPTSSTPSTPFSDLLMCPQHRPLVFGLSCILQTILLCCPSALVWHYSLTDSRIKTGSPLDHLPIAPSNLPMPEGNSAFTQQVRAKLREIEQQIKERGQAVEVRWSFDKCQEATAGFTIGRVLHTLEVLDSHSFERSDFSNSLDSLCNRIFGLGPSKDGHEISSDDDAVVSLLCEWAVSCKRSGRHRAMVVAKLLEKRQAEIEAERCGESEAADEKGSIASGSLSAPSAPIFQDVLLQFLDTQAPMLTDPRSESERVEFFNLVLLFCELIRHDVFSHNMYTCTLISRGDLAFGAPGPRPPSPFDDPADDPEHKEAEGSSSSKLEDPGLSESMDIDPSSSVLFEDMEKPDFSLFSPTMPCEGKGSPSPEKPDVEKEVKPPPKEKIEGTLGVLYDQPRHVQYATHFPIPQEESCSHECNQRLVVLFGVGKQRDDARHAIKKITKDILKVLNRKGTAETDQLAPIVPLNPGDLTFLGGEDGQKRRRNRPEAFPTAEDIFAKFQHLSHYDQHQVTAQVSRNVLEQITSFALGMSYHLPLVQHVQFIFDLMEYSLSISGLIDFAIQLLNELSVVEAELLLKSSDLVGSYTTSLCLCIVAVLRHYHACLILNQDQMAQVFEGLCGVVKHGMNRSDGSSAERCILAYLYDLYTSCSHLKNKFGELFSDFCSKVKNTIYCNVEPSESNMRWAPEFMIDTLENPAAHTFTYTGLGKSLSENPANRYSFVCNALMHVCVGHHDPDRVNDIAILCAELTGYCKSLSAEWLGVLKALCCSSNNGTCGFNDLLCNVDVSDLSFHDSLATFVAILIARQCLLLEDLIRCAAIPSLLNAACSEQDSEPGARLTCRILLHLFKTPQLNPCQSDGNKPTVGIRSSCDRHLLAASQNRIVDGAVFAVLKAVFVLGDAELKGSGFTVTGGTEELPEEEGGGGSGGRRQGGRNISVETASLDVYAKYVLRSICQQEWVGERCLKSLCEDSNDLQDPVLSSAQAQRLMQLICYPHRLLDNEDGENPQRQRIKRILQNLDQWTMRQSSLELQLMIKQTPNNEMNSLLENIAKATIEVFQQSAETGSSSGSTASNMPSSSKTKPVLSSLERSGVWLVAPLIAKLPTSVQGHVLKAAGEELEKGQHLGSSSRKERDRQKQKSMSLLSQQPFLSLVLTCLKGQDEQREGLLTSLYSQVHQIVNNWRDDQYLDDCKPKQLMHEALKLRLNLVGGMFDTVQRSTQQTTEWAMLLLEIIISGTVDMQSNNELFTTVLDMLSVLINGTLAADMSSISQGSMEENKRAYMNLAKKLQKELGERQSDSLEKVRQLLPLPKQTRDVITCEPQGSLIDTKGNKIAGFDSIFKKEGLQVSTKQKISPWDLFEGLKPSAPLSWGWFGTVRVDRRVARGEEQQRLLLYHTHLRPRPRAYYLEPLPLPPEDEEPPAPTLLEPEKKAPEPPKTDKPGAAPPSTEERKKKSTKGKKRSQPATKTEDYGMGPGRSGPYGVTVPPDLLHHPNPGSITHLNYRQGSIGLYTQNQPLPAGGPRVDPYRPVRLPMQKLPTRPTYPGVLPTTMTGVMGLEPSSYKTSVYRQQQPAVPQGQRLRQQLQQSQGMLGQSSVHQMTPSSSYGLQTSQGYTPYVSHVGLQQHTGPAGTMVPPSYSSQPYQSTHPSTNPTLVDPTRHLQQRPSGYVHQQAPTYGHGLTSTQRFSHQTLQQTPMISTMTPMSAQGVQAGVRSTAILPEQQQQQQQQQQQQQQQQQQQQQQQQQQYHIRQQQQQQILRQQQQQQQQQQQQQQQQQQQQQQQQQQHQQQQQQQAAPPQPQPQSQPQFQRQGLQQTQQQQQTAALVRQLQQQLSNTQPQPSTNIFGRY
UniProt Q8WTT2, sequence (Q8WTT2 whole entry): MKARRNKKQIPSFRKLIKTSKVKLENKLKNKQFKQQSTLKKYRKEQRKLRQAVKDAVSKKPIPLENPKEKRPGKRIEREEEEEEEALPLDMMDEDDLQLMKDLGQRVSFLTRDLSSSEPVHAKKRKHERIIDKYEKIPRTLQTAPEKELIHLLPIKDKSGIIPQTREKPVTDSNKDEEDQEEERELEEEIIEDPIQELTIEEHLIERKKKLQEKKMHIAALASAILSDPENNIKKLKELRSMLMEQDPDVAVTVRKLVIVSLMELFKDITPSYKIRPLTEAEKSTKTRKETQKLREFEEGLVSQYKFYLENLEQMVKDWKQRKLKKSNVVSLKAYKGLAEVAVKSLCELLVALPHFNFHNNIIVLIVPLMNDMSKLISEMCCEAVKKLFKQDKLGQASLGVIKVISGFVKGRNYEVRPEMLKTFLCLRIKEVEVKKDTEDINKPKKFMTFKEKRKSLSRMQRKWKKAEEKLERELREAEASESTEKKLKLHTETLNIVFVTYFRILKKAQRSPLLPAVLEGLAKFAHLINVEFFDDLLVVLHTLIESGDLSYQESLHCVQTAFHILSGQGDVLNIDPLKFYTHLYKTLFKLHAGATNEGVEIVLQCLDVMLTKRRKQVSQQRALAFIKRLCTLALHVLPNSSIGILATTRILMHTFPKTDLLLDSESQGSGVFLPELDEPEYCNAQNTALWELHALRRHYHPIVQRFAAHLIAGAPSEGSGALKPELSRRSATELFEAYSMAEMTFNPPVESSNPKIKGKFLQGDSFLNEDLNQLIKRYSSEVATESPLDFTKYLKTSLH
UniProt Q6AI12, sequence (Q6AI12 whole entry, looked up): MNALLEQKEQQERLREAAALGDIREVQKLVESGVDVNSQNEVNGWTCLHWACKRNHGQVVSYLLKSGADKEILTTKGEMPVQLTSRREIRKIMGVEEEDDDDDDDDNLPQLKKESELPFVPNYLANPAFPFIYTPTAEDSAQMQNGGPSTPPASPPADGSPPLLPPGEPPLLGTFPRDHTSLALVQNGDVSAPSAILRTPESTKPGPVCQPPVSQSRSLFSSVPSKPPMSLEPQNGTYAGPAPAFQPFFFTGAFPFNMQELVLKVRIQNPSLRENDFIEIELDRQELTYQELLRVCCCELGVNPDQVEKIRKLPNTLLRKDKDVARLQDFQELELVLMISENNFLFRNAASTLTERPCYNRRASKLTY
UniProt Q96EP5, sequence (Q96EP5 whole entry, looked up): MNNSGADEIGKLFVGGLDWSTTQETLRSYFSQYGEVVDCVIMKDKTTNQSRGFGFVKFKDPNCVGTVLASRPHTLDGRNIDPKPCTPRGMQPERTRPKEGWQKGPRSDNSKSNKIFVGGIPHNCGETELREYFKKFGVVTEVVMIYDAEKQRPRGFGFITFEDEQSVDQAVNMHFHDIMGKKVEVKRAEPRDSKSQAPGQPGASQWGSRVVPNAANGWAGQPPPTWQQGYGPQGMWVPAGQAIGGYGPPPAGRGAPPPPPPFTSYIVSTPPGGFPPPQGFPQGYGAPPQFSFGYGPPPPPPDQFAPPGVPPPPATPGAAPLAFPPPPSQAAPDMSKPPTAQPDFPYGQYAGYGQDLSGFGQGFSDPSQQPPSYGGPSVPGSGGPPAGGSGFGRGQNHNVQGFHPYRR

Compound in this assay: COC(=O)C#Cc1ccccc1 [methyl 3-phenylpropiolate]
Description: log2 ratio of iodoacetamide-alkyne labeling of the cysteine site, DMSO over compound (competition); higher = stronger covalent engagement of the cysteine by the compound, active = 1 or more. Particulars: 500 µM; treatment time 1 h; system: HEK293T cell lysate. In short, it runs like this: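 After 1 h at ambient temperature with vehicle or electrophile (500 µM), HEK293T lysate (2 mg/mL) was labelled for 1 h with iodoacetamide alkyne and clicked to sCIP-TMT reagents. Pooled samples were trypsin-digested overnight at 37 °C, streptavidin-enriched, acid-eluted and analysed by Orbitrap Eclipse LC-MS/MS with FAIMS, then quantified in FragPipe over three replicates with duplicate channels. A cysteine's log2 competition ratio is its mean control-channel over mean compound-channel reporter intensity. Cysteines quantified in only one replicate were not included.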
Consider ZFR C974 (UniProt Q96KR1), for which the “log2 ratio of iodoacetamide-alkyne labeling” value (from here on “log2 ratio”) was 0.302.

Regarding WDFY1 C287 (UniProt Q8IWB7), the “log2 ratio” value was 0.127.

Regarding DAZAP1 C39 (UniProt Q96EP5), the “log2 ratio” value is 0.0955.

For the target SMC5 C726 (UniProt Q8IY18), the “log2 ratio” value was 0.249.

For the target AHCYL2 C353 (UniProt Q96HN2), the “log2 ratio” value is 1.13 (active).

Turning to DHX38 C20 (UniProt Q92620), the “log2 ratio” value was 1.36 (active).

For the target UniProt Q8NFC6_C686, the “log2 ratio” value is 0.47.

As for CCDC117 C81 (UniProt Q8IWD4), the “log2 ratio” value was 1.66 (active).

On to ISCA2 C146 (UniProt Q86U28), for which the “log2 ratio” value is 1.59 (active).

For the target NOC3L C683 (UniProt Q8WTT2), the “log2 ratio” value is 0.191.

As to C15orf39 C367 (UniProt Q6ZRI6), the “log2 ratio” value was 1.32 (active).

Take MED12 C83 (UniProt Q93074): the “log2 ratio” value was 0.457.

For the target NUP205 C877 (UniProt Q92621), the “log2 ratio” value was 0.102.

Take HIST2H3A C111 (UniProt Q71DI3): the “log2 ratio” value was 0.0441.

Take AKAP1 C376 (UniProt Q92667): the “log2 ratio” value was 1.15 (active).

For CCDC50 C85 (UniProt Q8IVM0), the “log2 ratio” value was 0.455.

Take INTS1 C643 (UniProt Q8N201): the “log2 ratio” value is 0.127.

Turning to MTHFD1L C291 (UniProt Q6UB35), the “log2 ratio” value was 0.126.

ACO2 C385 (UniProt Q99798): the “log2 ratio” value is 1.66 (active).

Consider UniProt Q69YQ0_C79, for which the “log2 ratio” value is 0.787.

Turning to ANKRD40 C209 (UniProt Q6AI12), the “log2 ratio” value is 0.466.

With UniProt Q8WZA9_C373, the “log2 ratio” value is 0.706.
